High-throughput results as filed in PubChem BioAssay.
The entries come from a sample that favours hits as a whole.
Methyltransferases = Primary Screen for Target Class Profiling of Small Molecule Inhibitors of Methyltransferases; purified enzyme, MTase-Glo SAH luminescence; hits give low values; calls only at 40 µM; 25,000 tested, 3.9% active; AID 1745853, 2022; call rule not given here
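Each enzyme was assayed with SAM and its substrate. SAH formation detected by MTase-Glo luminescence; single-point 40 uM screen[…].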
Numbers without * were called inactive; i = inactive; + = active, no number; ! = not confirmed by another sample. % is set by controls: 0 for no effect and ±100 for the full control effect.

SMILES	Methyltransferases
CC(C)(O)c1ccccc1CC[C@@H](SCC1(CC(=O)O)CC1)c1cccc(/C=C/c2ccc3ccc(Cl)cc3n2)c1	+
CCCSCCCN1C(=O)c2cc3sc(CC)cc3n2CC1(C)C(=O)NC1CCCCCC1 (configuration not stated)	i
COc1ccc(C)cc1NC(=O)Cn1c(=O)oc2cc(S(=O)(=O)N3CC(C)CC(C)C3)ccc21 (configuration not stated)	i
CCc1cccc(NC(=O)Cn2nc3n(C4CC4)c(=O)c4ccc(C(=O)NC(C)C)cc4n3c2=O)c1	i
CCOc1ccc(C(=O)Cn2nc3n(C)c(=O)c4ccc(C(=O)NC5CCCCC5)cc4n3c2=O)cc1	i
Cc1cccc(N2CCN(S(=O)(=O)c3ccc4[nH]c(=O)[nH]c4c3)CC2)c1C	i
CCOCCCNc1nc2c(S(=O)(=O)c3ccc(C)cc3)nnn2c2ccccc12	i
O=C(/C=C/c1ccc(O)c(O)c1)OC[C@H]1O[C@@H](OC2CCCCC2O)[C@H](O)[C@@H](O)[C@@H]1O (some centres not stated)	i
Clc1ccc(-c2csc(NN=C3CCCC3)n2)cc1	+!
CC1(C(=O)NCc2ccccc2)Cn2c(nc3ccccc32)C(=O)N1C1CC1 (configuration not stated)	i
CC1CCC(NC(=O)C2(C)Cn3c(ccc3-c3ccco3)C(=O)N2Cc2ccc(Cl)cc2)CC1 (configuration not stated)	i
O=c1c2ccccc2n2c(=O)n(Cc3c(F)cccc3Cl)nc2n1Cc1ccccc1	i
COc1ccccc1CCNC(=O)CNC(=O)C1(C)Cn2c(cc3ccccc32)C(=O)N1C (configuration not stated)	i
CCc1ccc(CN2C(=O)c3cc4ccccc4n3CC2(C)C(=O)NCCCOC(C)C)cc1 (configuration not stated)	i
COc1cccc(-c2ccc([C@@H](Oc3cc(-c4ccc(C[C@H](N)C(=O)O)cc4)nc(N)n3)C(F)(F)F)cc2)c1	i
CC(C)Cn1c(=O)c2ccc(C(=O)NC(C)C)cc2n2c(=O)n(Cc3ccc(Cl)cc3)nc12	i
c1nc(NCC2CCOC2)c2cc(-c3ccc4c(c3)OCO4)ccc2n1 (configuration not stated)	+
CCOc1ccc(N2C(=O)c3cc4ccccc4n3CC2(C)C(=O)NC2CCCCCC2)cc1 (configuration not stated)	i
CC(C)N(CCCNC(=O)Nc1ccc(C(C)(C)C)cc1)C[C@H]1O[C@@H](n2cc(Br)c3c(N)ncnc32)[C@H](O)[C@@H]1O	+
CC(C)CNc1ccc2c(n1)C(C)(C(=O)NCc1cccnc1)CN(Cc1ccccc1)C2 (configuration not stated)	i
COc1cc(C(=O)O)ccc1OC1OC(CO)C(O)C(O)C1O (configuration not stated)	i
COc1cccc(C(=O)N2CCN(C(=O)COc3cccc(C)c3)CC2)c1OC	i
Cc1csc(CN(C)C(=O)CC(c2ccccc2)c2ccc3c(c2)OCO3)n1 (configuration not stated)	i
CC1=C[C@H](O)[C@H]2C(C)(C)CCC[C@]2(C)[C@@]1(O)CO	i
CCc1ccccc1N1C(=O)c2cc(C(C)(C)C)nn2CC1(C)C(=O)NCc1ccccc1 (configuration not stated)	i
SMILES	Methyltransferases
COC(=O)C1=CO[C@@H](O[C@@H]2O[C@H](CO[C@@H]3O[C@H](COC(=O)/C=C/c4cc(OC)c(O)c(OC)c4)[C@@H](O)[C@H](O)[C@H]3O)[C@@H](O)[C@H](O)[C@H]2O)[C@@H]2C(CO)=CC[C@H]12	+
COc1ccc(N2CCN(S(=O)(=O)c3ccc4c(c3)n(C)c(=O)n4C)CC2)cc1	i
Cc1cnc(CC2CCCN(S(=O)(=O)c3ccccc3)C2)n1CC1CC1 (configuration not stated)	i
O=[S+]1([O-])NC2(CCN(Cc3ccc(F)cc3)CC2)CNc2ccccc21	i
c1ccc2c(c1)OCC(CCn1ccnc1-c1cc3n(n1)CCNC3)O2 (configuration not stated)	i
COc1cccc(-c2cn(-c3ccc(CCN4CCC(O)CC4)cc3)c3ncnc(N)c23)c1	+
CC(=O)Nc1ccc(-c2nnc3n(CCc4ccccc4)c(=O)c4ccccc4n23)cc1	i
CC(C)OCCCn1c(=O)c2cc(Cl)ccc2n2c(SCc3ccccc3Cl)nnc12	i
Fc1ccc2c(CCNCc3cccc(OCC(F)(F)C(F)F)c3)c[nH]c2c1	+
CC1(C)CC[C@]2(C(=O)O)CC[C@]3(C)C(=CCC4[C@@]5(C)C[C@@H](O)[C@H](O)[C@@](C)(CO)C5[C@H](O)C[C@]43C)[C@@H]2C1 (some centres not stated)	i
COc1ccc(NC(=O)/C=C/c2ccc(Cl)cc2)cc1	+
Cc1cc2c(cc1Cl)N(C(=O)Nc1ccc(Oc3cccnc3C)nc1)CC2	i
CC1CCCC(NC(=O)C2(C)Cn3c(cc4sccc43)C(=O)N2Cc2cccc(Cl)c2)C1C (configuration not stated)	i
COc1ccccc1CNC(=O)C1(C)Cn2nc(-c3ccccc3)cc2C(=O)N1Cc1ccc(OC)c(OC)c1 (configuration not stated)	i
COc1cccc(C(=O)Cn2nc3n(CCc4ccccc4)c(=O)c4ccccc4n3c2=O)c1	i
CC(C)CCn1c(=O)c2ccccc2n2c(CCC(=O)NCCCN3CCN(c4ccccc4F)CC3)nnc12	i
C=C(C)C(=O)OC1[C@@H]2C(=C)C(=O)O[C@@H]2C[C@@H](C)[C@@H]2C=CC(=O)[C@@]12C (some centres not stated)	i
CCCCN(CC)CCN1C(=O)c2ccc(-c3ccco3)n2CC1(C)C(=O)NC1CCCCCC1 (configuration not stated)	i
COc1cc2c(NC3CCN(CC4CCCCC4)CC3)nc(N3CCCN(C(C)C)CC3)nc2cc1OCCCN1CCCCC1	+!
CC(C)CNC(=O)c1ccc2c(=O)n(CC(C)C)c3n[nH]c(=O)n3c2c1	i
CC1(C(=O)NC2CCCCCC2)Cn2c(nc3ccccc32)C(=O)N1Cc1ccc(Cl)cc1 (configuration not stated)	i
O=C1NC(=O)c2c1c(-c1ccccc1)cc1[nH]c3ccc(O)cc3c21	+
O=c1c2ccccc2n2c(-c3cc(Br)cs3)nnc2n1CCc1ccccc1	i
